From PubChem BioAssay (NCATS)
Inconclusive results are not listed. Active and inactive are the calls of the source. Calls come from the whole dose curve; as a rule, active = well fitted inhibition curve with a large enough effect; inconclusive = small, poorly fitted or top-dose-only effect; inactive = flat fitted curve, though single readings scatter.

These compounds were tested on PC49 (assay: qHTS profiling for inhibitors of Plasmodium falciparum proliferation (AID 504749)). Details: P. falciparum in erythrocytes, SYBR Green DNA, 72 h; series mostly up to 28.7 µM.
Procedure, shortened: (§1)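 SYBR Green fluorescence of parasite DNA, read after lysis and overnight dark incubation, measured growth over 72 h in erythrocyte culture at 0.3% parasitemia and 2.5% hematocrit. Data normalised to DMSO and 0.29 uM artemisinin, with plate-drift correction.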
Note: nearly all actives have a fitted effect of over 60% in size.
Potency is the fitted concentration of half-maximal effect.

SMILES | Potency
COc1cccc2c1C(=O)c1c(O)c3c(c(O)c1C2=O)C[C@@](O)(C(=O)CO)C[C@@H]3O[C@H]1C[C@H](N)[C@H](OC2CCCCO2)[C@H](C)O1 (some centres undefined) | 4.47 µM (active)
CCC(C(=O)O)C1CCC(C)C(C(C)C(O)C(C)C(=O)C(CC)C2OC3(C=CC(O)[C@@]4(CC[C@](C)(C5CC[C@@](O)(CC)C(C)O5)O4)O3)C(C)CC2C)O1 (some centres undefined) | 2.51 µM (active)
CCCCCCCCCCCC(CC1OC(=O)C1CCCCCC)OC(=O)C(CC(C)C)NC=O (centres undefined) | 0.891 µM (active)

The compounds below were run on SC27B in the same assay as above. Details: P. falciparum in erythrocytes, SYBR Green DNA, 72 h; series mostly up to 28.7 µM.
Procedure, shortened: as §1

SMILES | Potency
COc1cccc2c1C(=O)c1c(O)c3c(c(O)c1C2=O)C[C@@](O)(C(=O)CO)C[C@@H]3O[C@H]1C[C@H](N)[C@H](OC2CCCCO2)[C@H](C)O1 (some centres undefined) | 2.82 µM (active)
CCC(C(=O)O)C1CCC(C)C(C(C)C(O)C(C)C(=O)C(CC)C2OC3(C=CC(O)[C@@]4(CC[C@](C)(C5CC[C@@](O)(CC)C(C)O5)O4)O3)C(C)CC2C)O1 (some centres undefined) | 0.794 µM (active)
CCCCCCCCCCCC(CC1OC(=O)C1CCCCCC)OC(=O)C(CC(C)C)NC=O (centres undefined) | 0.447 µM (active)

Each compound was assayed on TAB109 in the same assay as above. Details: P. falciparum in erythrocytes, SYBR Green DNA, 72 h; series mostly up to 28.7 µM.
Procedure, shortened: as §1

SMILES | Potency
COc1cccc2c1C(=O)c1c(O)c3c(c(O)c1C2=O)C[C@@](O)(C(=O)CO)C[C@@H]3O[C@H]1C[C@H](N)[C@H](OC2CCCCO2)[C@H](C)O1 (some centres undefined) | 2.51 µM (active)
CCC(C(=O)O)C1CCC(C)C(C(C)C(O)C(C)C(=O)C(CC)C2OC3(C=CC(O)[C@@]4(CC[C@](C)(C5CC[C@@](O)(CC)C(C)O5)O4)O3)C(C)CC2C)O1 (some centres undefined) | 1 µM (active)
CCCCCCCCCCCC(CC1OC(=O)C1CCCCCC)OC(=O)C(CC(C)C)NC=O (centres undefined) | 0.794 µM (active)

Each compound was assayed on TAB113 in the same assay as above. Details: P. falciparum in erythrocytes, SYBR Green DNA, 72 h; series mostly up to 28.7 µM.
Procedure, shortened: as §1

SMILES | Potency
COc1cccc2c1C(=O)c1c(O)c3c(c(O)c1C2=O)C[C@@](O)(C(=O)CO)C[C@@H]3O[C@H]1C[C@H](N)[C@H](OC2CCCCO2)[C@H](C)O1 (some centres undefined) | 3.55 µM (active)
CCC(C(=O)O)C1CCC(C)C(C(C)C(O)C(C)C(=O)C(CC)C2OC3(C=CC(O)[C@@]4(CC[C@](C)(C5CC[C@@](O)(CC)C(C)O5)O4)O3)C(C)CC2C)O1 (some centres undefined) | 0.891 µM (active)
CCCCCCCCCCCC(CC1OC(=O)C1CCCCCC)OC(=O)C(CC(C)C)NC=O (centres undefined) | 0.282 µM (active)

The compounds below were run on TAB165 in the same assay as above. Details: P. falciparum in erythrocytes, SYBR Green DNA, 72 h; series mostly up to 28.7 µM.
Procedure, shortened: as §1

SMILES | Potency
COc1cccc2c1C(=O)c1c(O)c3c(c(O)c1C2=O)C[C@@](O)(C(=O)CO)C[C@@H]3O[C@H]1C[C@H](N)[C@H](OC2CCCCO2)[C@H](C)O1 (some centres undefined) | 2.24 µM (active)
CCC(C(=O)O)C1CCC(C)C(C(C)C(O)C(C)C(=O)C(CC)C2OC3(C=CC(O)[C@@]4(CC[C@](C)(C5CC[C@@](O)(CC)C(C)O5)O4)O3)C(C)CC2C)O1 (some centres undefined) | 0.708 µM (active)
CCCCCCCCCCCC(CC1OC(=O)C1CCCCCC)OC(=O)C(CC(C)C)NC=O (centres undefined) | 0.398 µM (active)

The compounds below were run on W2 in the same assay as above. Details: P. falciparum in erythrocytes, SYBR Green DNA, 72 h; series mostly up to 28.7 µM.
Procedure, shortened: as §1

SMILES | Potency
COc1cccc2c1C(=O)c1c(O)c3c(c(O)c1C2=O)C[C@@](O)(C(=O)CO)C[C@@H]3O[C@H]1C[C@H](N)[C@H](OC2CCCCO2)[C@H](C)O1 (some centres undefined) | 0.601 µM (active)
CCC(C(=O)O)C1CCC(C)C(C(C)C(O)C(C)C(=O)C(CC)C2OC3(C=CC(O)[C@@]4(CC[C@](C)(C5CC[C@@](O)(CC)C(C)O5)O4)O3)C(C)CC2C)O1 (some centres undefined) | 0.757 µM (active)
CCCCCCCCCCCC(CC1OC(=O)C1CCCCCC)OC(=O)C(CC(C)C)NC=O (centres undefined) | 0.675 µM (active)

The compounds below were run on HEK293 (assay: Cytotoxic Profiling of Annotated Libraries Using Quantitative High-Throughput Screening (AID 1296008; for max response: % is set by controls: 0 for no effect and ±100 for the full control effect)). Details: Five cell lines viability, CellTiter-Glo ATP luminescence, 48-72 h; max response: active compounds read low.
Procedure, shortened: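 Cytotoxicity was measured as CellTiter-Glo ATP luminescence, read after 10 min at room temperature. Compound treatment of the cells lasted 48 or 72 hr at 37 degrees Celsius in a qHTS format.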

SMILES | Potency | max response | outcome
N#Cc1c(C2CCNCC2)cc(-c2c(O)cccc2OCC2CC2)nc1N | 20.9 µM (active) | – | –
CC(C)(O)CC[C@@H](O)[C@](C)(O)[C@H]1CC[C@@]2(O)C3=CC(=O)[C@@H]4C[C@@H](O)[C@@H](O)C[C@]4(C)[C@@H]3CC[C@]12C | – | -3.79% (inactive) | –
COc1ccc(Nc2cc(-c3cnc(N)nc3)nc(N3CCOCC3)n2)cn1 | 1.87 µM (active) | – | –
OCCNC1CCCc2c1[nH]c1ccc(-c3ccccc3)cc21 (centres undefined) | 13.2 µM (active) | – | –
CCCCCCCCc1ccc(CCC(N)(CO)CO)cc1 | 26.4 µM (active) | – | –
Cn1cc(-c2ccc3ncc(Cc4ccc5ncccc5c4)n3n2)cn1 | – | 4.11% (inactive) | –
CC(C)NC[C@@H](C(=O)N1CCN(c2ncnc3c2[C@H](C)C[C@H]3O)CC1)c1ccc(Cl)cc1 | 0.209 µM (active) | – | –
Cc1cncc2cccc(S(=O)(=O)N3CCCN(C(=O)CN)C[C@@H]3C)c12 | – | – | inactive
COc1cccc2c1C(=O)c1c(O)c3c(c(O)c1C2=O)C[C@@](O)(C(=O)CO)C[C@@H]3O[C@H]1C[C@H](N)[C@H](OC2CCCCO2)[C@H](C)O1 (some centres undefined) | 0.332 µM (active) | – | –
CCOC(=O)[C@H](CCc1ccccc1)N[C@@H](C)C(=O)N1[C@@H](C(=O)O)C[C@H]2CCC[C@@H]21 | 18.7 µM (active) | – | –
CCC(C(=O)O)C1CCC(C)C(C(C)C(O)C(C)C(=O)C(CC)C2OC3(C=CC(O)[C@@]4(CC[C@](C)(C5CC[C@@](O)(CC)C(C)O5)O4)O3)C(C)CC2C)O1 (some centres undefined) | 1.18 µM (active) | – | –
COc1cc(OC)c(C=CS(=O)(=O)Cc2ccc(OC)c(NCC(=O)O)c2)c(OC)c1 | 0.118 µM (active) | – | –
NC(=O)Nc1sc(-c2ccc(F)cc2)cc1C(N)=O | 13.2 µM (active) | – | –
NC(=O)N1CCC(CC(=O)N2CCC([C@H]3c4ncc(Br)cc4CCc4cc(Cl)cc(Br)c43)CC2)CC1 | 1.32 µM (active) | – | –
CC(O)(C#Cc1ccc2c(c1)N(c1nc(N)ncc1Cl)CC2)c1nccs1 (centres undefined) | 26.4 µM (active) | – | –
CN[C@H](CC(C)C)C(=O)N[C@H]1C(=O)N[C@@H](CC(N)=O)C(=O)N[C@@H]2C(=O)N[C@H]3C(=O)N[C@H](C(=O)N[C@H](C(=O)O)c4cc(O)cc(O)c4-c4cc3ccc4O)[C@H](O)c3ccc(c(Cl)c3)Oc3cc2cc(c3O[C@@H]2O[C@H](CO)[C@@H](O)[C@H](O)[C@@H]2O[C@H]2C[C@](C)(N)[C@H](O)[C@H](C)O2)Oc2ccc(cc2Cl)[C@H]1O | – | -10.3% (inactive) | –

SMILES | Potency | max response | outcome
CC(=O)NCC(=O)N1[C@H]2CC[C@H]1c1cc(Nc3ncc(C(F)(F)F)c(NC4CCC4)n3)ccc12 | 5.26 µM (active) | – | –
NC(=NCCCCCCN=C(N)N=C(N)Nc1ccc(Cl)cc1)N=C(N)Nc1ccc(Cl)cc1 | 13.2 µM (active) | – | –
O=S(=O)(O)CCSSCCS(=O)(=O)O | – | – | inactive
N#CC(=Cc1ccc(O)c(O)c1)C(=O)NCc1ccccc1 | – | -6.05% (inactive) | –
COc1cc(C)c(Sc2cnc(NC(=O)c3ccc(CNC(C)C(C)(C)C)cc3)s2)cc1C(=O)N1CCN(C(C)=O)CC1 (centres undefined) | 14.8 µM (active) | – | –
CCCNC(=O)[C@H]1O[C@H]1C(=O)N[C@H](C(=O)N1CCC[C@@H]1C(=O)OC)C(C)CC (some centres undefined) | 10.5 µM (active) | – | –
C#CCC(Cc1cnc2nc(N)nc(N)c2n1)c1ccc(C(=O)N[C@@H](CCC(=O)O)C(=O)O)cc1 (some centres undefined) | 0.0418 µM (active) | – | –
Cn1cc(C2=C(c3c4n(c5ccccc35)CCC(CN)C4)C(=O)NC2=O)c2ccccc21 (centres undefined) | 13.2 µM (active) | – | –
Cc1noc(-c2ccc(CSCCC(=O)O)cc2)c1NC(=O)OC(C)c1ccccc1Cl (centres undefined) | – | -6.98% (inactive) | –
Cc1nc(NC(=O)N2CCC[C@@H]2C(N)=O)sc1-c1ccnc(C(C)(C)C(F)(F)F)c1 | 14.8 µM (active) | – | –
COC[C@H](NC(=O)c1cnc(C)s1)C(=O)N[C@@H](COC)C(=O)N[C@@H](Cc1ccccc1)C(=O)[C@@]1(C)CO1 | 0.148 µM (active) | – | –
CC(=O)ON=C1C(c2c(O)[nH]c3cc(Br)ccc23)=Nc2ccccc21 | 14.8 µM (active) | – | –
C[N+](C)([O-])CCNc1ccc(NCC[N+](C)(C)[O-])c2c1C(=O)c1c(O)ccc(O)c1C2=O | 5.26 µM (active) | – | –
Cc1[nH]c(C=C2C(=O)Nc3ccccc32)c(C)c1CCC(=O)O | 4.18 µM (active) | – | –
CC[C@]12C=CCN3CC[C@@]4(c5cc([C@@]6(C(=O)OC)C[C@H]7C[C@@H](C(C)(F)F)CN(Cc8c6[nH]c6ccccc86)C7)c(OC)cc5N(C)[C@H]4[C@@](O)(C(=O)OC)[C@H]1OC(C)=O)[C@@H]32 | 0.0083 µM (active) | – | –
